Compounds with a hit are over-represented: about 4.7% of the library has one in this group of screens.
DSG3 Ab inh – human desmoglein-3 autoantibody binding inhibition | P32926 | DSG3-coupled beads, scFv-anti-DSG3-GFP binding, flow cytometry; hits give low values | binding (percent of control), % at 10 µM | 310,000 tested, 0.48% active;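 active means binding more than 3 SD below its plate's average and above zero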;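 further: hits lower antibody fragment binding to DSG3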
ADAM17 inh – ADAM17 inhibition, QFRET primary screen; P78536; recombinant ADAM17, EDANS/DABCYL FRET peptide cleavage; inhibition, % at 6.95 µM; 370,000 tested, 0.83% active;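 active means inhibition above the mean of compounds lying between control limits plus 3 SD, set per campaign, cut at about 8.5% in these data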;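 further: 0% = DMSO-only wells as the low control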
rCAG RNA binder – r(CAG) repeat RNA binding. inhibition, % at 3 µM. 370,000 tested, 1.3% active. TO-PRO-1 dye displacement fluorescence;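 active means inhibition above the plate cutoff, the mean of all test compounds on that plate plus 3 SD, cut at about 35% in these data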;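 further: 0% = DMSO alone and 100% = 100 µM mitoxantrone as full dye displacement; higher means more dye released from RNA so lower well fluorescence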
KLK7 zymogen act – proKLK7 (human) activation, primary screen | purified proKLK7, EDANS-DABCYL substrate fluorescence; 100% is mature enzyme control, 0% vehicle | activation, % at 7 µM | 370,000 tested, 0.9% active;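 active means activation above the mean of all tested compounds plus 3 SD, computed per campaign excluding outliers beyond control limits, cut at about 13% in these data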
MPTP block – inhibitors of mitochondrial permeability transition pore | isolated mouse mitochondria, Ca2+ swelling absorbance, 30 min | inhibition, % at 10 µM | 360,000 tested, 1.4% active;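 active means inhibition of 50% or more, scaled per plate between neutral and stimulator controls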;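 further: 0% = DMSO wells given calcium and 100% = 1 mM EGTA wells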
ADAM10 inh – inhibits human ADAM10; AID 720582; 370,000 tested, 0.62% active; O14672; inhibition, % at 7 µM; recombinant ADAM10, EDANS/DABCYL FRET peptide cleavage, 3 h;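 active means inhibition above a per-campaign cutoff equal to the mean of compounds falling between control-based bounds plus 3 SD, cut at about 20% in these data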;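 further: 0% = DMSO wells while the 100% control is not disclosed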
Target sequence (O14672 214-748 limits assumed): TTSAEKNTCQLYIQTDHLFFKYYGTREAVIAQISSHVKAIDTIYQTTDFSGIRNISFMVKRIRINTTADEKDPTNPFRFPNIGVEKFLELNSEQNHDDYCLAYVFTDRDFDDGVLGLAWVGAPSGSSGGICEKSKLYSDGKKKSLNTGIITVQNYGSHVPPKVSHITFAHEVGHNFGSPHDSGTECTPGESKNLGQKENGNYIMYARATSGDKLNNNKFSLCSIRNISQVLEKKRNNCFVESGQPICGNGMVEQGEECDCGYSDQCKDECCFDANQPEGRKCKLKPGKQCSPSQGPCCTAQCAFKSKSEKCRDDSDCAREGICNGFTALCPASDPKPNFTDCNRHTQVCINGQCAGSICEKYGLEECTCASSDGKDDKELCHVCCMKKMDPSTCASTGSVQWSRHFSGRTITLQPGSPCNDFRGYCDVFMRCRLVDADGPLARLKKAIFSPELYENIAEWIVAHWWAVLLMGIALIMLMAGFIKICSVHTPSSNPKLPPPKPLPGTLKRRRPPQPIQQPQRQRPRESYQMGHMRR
Active calls of the source: *.

What do the screens show for `CCOc1c(Cl)cc(C(=O)Nc2ccccc2C(=O)O)cc1Cl`?
DSG3 Ab inh: 103; ADAM17 inh: 4; rCAG RNA binder: 51*; KLK7 zymogen act: 0; MPTP block: 31; ADAM10 inh: 5

Results for CCOc1cc(CNC(C)(C)C)ccc1OCC(=O)Nc1cccc(C(F)(F)F)c1 ?
DSG3 Ab inh: 103; ADAM17 inh: -2; rCAG RNA binder: 0; KLK7 zymogen act: 0; MPTP block: 2; ADAM10 inh: 1

What do the screens show for `Cc1ccc(CN2CCCCC(NC(=O)c3ccc(F)c(F)c3)C2=O)cc1` (stereo not drawn)?
ADAM17 inh: -3; rCAG RNA binder: 4; KLK7 zymogen act: 0; ADAM10 inh: 0

What do the screens show for `Nc1ccc2nc(SCC(=O)c3ccccc3)sc2c1`?
DSG3 Ab inh: 92*; ADAM17 inh: 0; rCAG RNA binder: 8; KLK7 zymogen act: 0; MPTP block: 0; ADAM10 inh: -5

Results for C[C@H](CO)N1C[C@H](C)[C@H](CN(C)C(=O)Nc2ccnc(N3CCOCC3)c2)OCc2cnnn2CCCC1=O ?
DSG3 Ab inh: 104; ADAM17 inh: 1; rCAG RNA binder: 1; KLK7 zymogen act: 1; MPTP block: -1; ADAM10 inh: -18

Results for O=C(NCc1ccco1)c1ccc(Cl)nc1 ?
DSG3 Ab inh: 78*; ADAM17 inh: -4; rCAG RNA binder: 2; KLK7 zymogen act: 0; MPTP block: 1; ADAM10 inh: -10

Results for CCOc1ccc(NC(=O)c2ccncc2)cc1 ?
DSG3 Ab inh: 104; ADAM17 inh: -2; rCAG RNA binder: -1; KLK7 zymogen act: 0; MPTP block: -2; ADAM10 inh: -3

What do the screens show for `CCn1c2c(n(C(C)=O)c1=O)C=C(C(=O)N1CCCC1)C(C)C(c1ccccc1)=C2` (stereo not drawn)?
ADAM17 inh: -7; rCAG RNA binder: 1; KLK7 zymogen act: 3; ADAM10 inh: -22

What do the screens show for `COC(=O)c1cc2c(c3c4cc(F)ccc4n(S(=O)(=O)c4ccc(OC)cc4)c13)C(=O)N(C)C2`?
ADAM17 inh: -1; rCAG RNA binder: 15; KLK7 zymogen act: -2; ADAM10 inh: -2

Results for O=C1c2ccccc2C(=O)N1CCCN1C(=O)c2ccccc2C1=O ?
DSG3 Ab inh: -1.0*; ADAM17 inh: -1; rCAG RNA binder: -1; KLK7 zymogen act: 0; MPTP block: -2; ADAM10 inh: -6

What do the screens show for `Cc1ccccc1NC(=O)Nc1nc2ccc(S(C)(=O)=O)cc2s1`?
DSG3 Ab inh: 74*; ADAM17 inh: -1; rCAG RNA binder: 8; KLK7 zymogen act: 0; MPTP block: 7; ADAM10 inh: 0

What do the screens show for `N#Cc1ccccc1OCCN1C(=O)c2ccccc2C1=O`?
DSG3 Ab inh: 109; ADAM17 inh: -3; rCAG RNA binder: -1; KLK7 zymogen act: 0; MPTP block: -4; ADAM10 inh: -1

What do the screens show for `O=C1CS/C(=N/N=C/c2ccncc2)N1`?
DSG3 Ab inh: 81*; ADAM17 inh: 0; rCAG RNA binder: 1; KLK7 zymogen act: 0; MPTP block: 0; ADAM10 inh: 7

Results for N/C(=N\c1nc(CSc2nnnn2-c2ccccc2)cc(=O)[nH]1)Nc1ccccc1 ?
ADAM17 inh: 5; rCAG RNA binder: 1; KLK7 zymogen act: 0; ADAM10 inh: -3

How did Oc1ccc(C[C@H]2CNC(=S)N2CC2CCCN2C[C@H](Cc2ccc(O)cc2)N2C[C@H](Cc3ccc(O)cc3)N(CC3CCCCC3)C2=S)cc1 (stereo partly drawn) do in these assays?
DSG3 Ab inh: 114; ADAM17 inh: 7; rCAG RNA binder: 15; KLK7 zymogen act: -1; MPTP block: -2; ADAM10 inh: 22*

What do the screens show for `O=C(C(=O)N1CCN(C(=O)C2CCC2)CC1)c1cccc(C(F)(F)F)c1`?
ADAM17 inh: 0; rCAG RNA binder: 0; KLK7 zymogen act: 0; ADAM10 inh: 1

How did COc1ccc2[nH]c(C(=O)N/N=C/c3ccc(O)cc3O)cc2c1 do in these assays?
DSG3 Ab inh: 133; ADAM17 inh: -32; rCAG RNA binder: 16; KLK7 zymogen act: -33; MPTP block: 1; ADAM10 inh: -71

Results for COC(=O)[C@]12C[C@H](CC(=O)NCCCN3CCCC3=O)C(=O)N(Cc3ccc4c(c3)OCO4)C1=C[C@H](C(C)C)O[C@@H]2C1CC1 ?
ADAM17 inh: -3; rCAG RNA binder: 0; KLK7 zymogen act: 0; ADAM10 inh: -1

What do the screens show for `COc1cc(/C=C2/C(=N)N3OC(C)=CC3=NC2=O)ccc1OC(=O)c1ccco1`?
DSG3 Ab inh: 61*; ADAM17 inh: -4; rCAG RNA binder: 1; KLK7 zymogen act: 1; MPTP block: 2; ADAM10 inh: -25

Results for CSc1nc(O)c(/C=C2\C=Nc3ccccc32)[nH]1 ?
ADAM17 inh: 3; rCAG RNA binder: 1; KLK7 zymogen act: 0; MPTP block: 0; ADAM10 inh: 6

Results for O=C(O)CCNc1cc(N2CCN(C(=O)c3ccco3)CC2)c2noc3c2c1C(=O)c1ccccc1-3 ?
DSG3 Ab inh: 88; ADAM17 inh: 1; rCAG RNA binder: 68*; KLK7 zymogen act: 0; MPTP block: 6; ADAM10 inh: 4

How did CCN(CC)Cc1cc(Oc2ccc(O)c(CN(CC)CC)c2)ccc1O do in these assays?
MPTP block: 0

Results for O=C(N[C@H](C(=O)N1CCC[C@H]1C(=O)NC1CCCC1)C1CCCCC1)c1ccc(Cl)cc1Cl ?
ADAM17 inh: -1; rCAG RNA binder: 0; KLK7 zymogen act: 0; ADAM10 inh: 0

How did Cc1c(Cl)cccc1NC(=O)CNC(=O)C1CCN(C(=O)Nc2ccccc2)CC1 do in these assays?
ADAM17 inh: 0; rCAG RNA binder: 4; KLK7 zymogen act: 0; MPTP block: 0; ADAM10 inh: 3

How did Cc1cccc(C)c1NC(=O)C(c1ccc(-c2ccccc2)cc1)n1c(=O)c(-c2ccco2)nc2ccccc21 (stereo not drawn) do in these assays?
ADAM17 inh: 0; rCAG RNA binder: 41*; KLK7 zymogen act: -1; MPTP block: -1; ADAM10 inh: 4

What do the screens show for `N#Cc1nc(COc2ccccc2)oc1NCCN1CCOCC1`?
DSG3 Ab inh: 111; ADAM17 inh: -2; rCAG RNA binder: -1; KLK7 zymogen act: 0; MPTP block: -2; ADAM10 inh: 12

How did CC(C)C[C@H]1CNC(=S)N1C[C@H]1CCCN1C[C@H](CC(C)C)N1C[C@H](Cc2ccc(O)cc2)N(CC2CCCCCC2)C1=S do in these assays?
ADAM17 inh: -3; rCAG RNA binder: 5; KLK7 zymogen act: 0; MPTP block: 5; ADAM10 inh: 3

How did CCCCN1C(=O)Cc2c1nc(N)c1c(N)nc(N(CCC)CCC)c(C#N)c21 do in these assays?
ADAM17 inh: -12; rCAG RNA binder: 21; KLK7 zymogen act: -1; MPTP block: 2; ADAM10 inh: -92
